Results published in PubChem BioAssay.
The source made the active and inactive calls.

Columns and labels:
[1] = compounds binding Alexa647 anti-His antibody – biochemical, small-molecule microarray, 635 nm fluorescence, artefact control for SMM control protein annotation, primary screen (AID 1128); settings: higher = more signal;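 also: score merges feature fluorescence with signal-to-noise for each printed compound spot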
[2] = test system: Human papillomavirus type 1a E7 protein (residues 1-88); test: HPV1a E7 small-molecule binders, primary screen, biochemical, small-molecule microarray, residues 1-88, 635 nm (AID 1129); settings: small-molecule microarray binding, fluorescence 635 nm; higher = more signal
[3] = target: Focal adhesion kinase 1 (Homo sapiens) (UniProt Q05397); test: PTK2 protein binding on printed compound slides – biochemical, small-molecule microarray, 635/667 nm fluorescence, BSA, DTT, primary screen (AID 1130); settings: 635 nm fluorescence, higher = more signal;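 also: composite of spot emission at 667 nm and signal to noise over triplicate slides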
Sequence of Focal adhesion kinase 1 (Homo sapiens) (Q05397 whole entry, looked up): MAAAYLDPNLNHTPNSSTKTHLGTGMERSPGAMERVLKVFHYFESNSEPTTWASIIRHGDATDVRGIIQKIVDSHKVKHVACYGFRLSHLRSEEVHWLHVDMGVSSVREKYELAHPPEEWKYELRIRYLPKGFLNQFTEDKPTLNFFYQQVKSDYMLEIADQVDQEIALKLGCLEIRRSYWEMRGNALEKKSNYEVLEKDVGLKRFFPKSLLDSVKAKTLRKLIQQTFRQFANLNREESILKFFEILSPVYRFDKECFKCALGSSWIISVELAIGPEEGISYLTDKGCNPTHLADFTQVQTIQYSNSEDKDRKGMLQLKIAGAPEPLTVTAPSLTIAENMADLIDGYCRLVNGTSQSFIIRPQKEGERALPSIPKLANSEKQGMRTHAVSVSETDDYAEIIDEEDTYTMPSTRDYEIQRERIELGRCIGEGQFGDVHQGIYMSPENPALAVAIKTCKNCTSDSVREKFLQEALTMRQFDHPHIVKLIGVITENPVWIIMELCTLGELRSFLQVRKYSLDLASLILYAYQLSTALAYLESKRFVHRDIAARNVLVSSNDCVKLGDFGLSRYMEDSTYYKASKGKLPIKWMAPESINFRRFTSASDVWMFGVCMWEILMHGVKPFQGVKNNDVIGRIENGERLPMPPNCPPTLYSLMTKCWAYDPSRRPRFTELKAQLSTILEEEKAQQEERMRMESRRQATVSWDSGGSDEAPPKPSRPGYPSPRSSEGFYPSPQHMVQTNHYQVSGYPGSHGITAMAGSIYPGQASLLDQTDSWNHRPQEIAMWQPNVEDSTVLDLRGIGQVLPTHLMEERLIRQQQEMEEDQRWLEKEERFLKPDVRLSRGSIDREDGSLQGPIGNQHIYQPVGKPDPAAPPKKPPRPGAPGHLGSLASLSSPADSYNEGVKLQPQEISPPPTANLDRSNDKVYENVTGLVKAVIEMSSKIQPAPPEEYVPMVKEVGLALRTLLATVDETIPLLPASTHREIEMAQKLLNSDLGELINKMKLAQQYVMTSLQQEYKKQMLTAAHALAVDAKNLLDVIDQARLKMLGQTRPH

[4] = test system: Fibrinogen (Alexa647-labelled); test: Alexa647-fibrinogen binding to printed small molecules – biochemical, small-molecule microarray, 635/667 nm fluorescence, artefact control for SMM control-protein annotation, profiling panel (AID 1131); settings: fibrinogen-A647 binding fluorescence, higher = more signal;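 also: z-score merges 667 nm fluorescence with per-spot signal-to-noise over triplicate slides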
[5] = target: Follistatin (Homo sapiens) (UniProt P19883); test: FST protein binding to printed compounds – biochemical, small-molecule microarray, 635/667 nm fluorescence, primary screen (AID 1132); settings: 635 nm fluorescence, higher = more signal
Sequence of Follistatin (Homo sapiens) (P19883 whole entry, looked up): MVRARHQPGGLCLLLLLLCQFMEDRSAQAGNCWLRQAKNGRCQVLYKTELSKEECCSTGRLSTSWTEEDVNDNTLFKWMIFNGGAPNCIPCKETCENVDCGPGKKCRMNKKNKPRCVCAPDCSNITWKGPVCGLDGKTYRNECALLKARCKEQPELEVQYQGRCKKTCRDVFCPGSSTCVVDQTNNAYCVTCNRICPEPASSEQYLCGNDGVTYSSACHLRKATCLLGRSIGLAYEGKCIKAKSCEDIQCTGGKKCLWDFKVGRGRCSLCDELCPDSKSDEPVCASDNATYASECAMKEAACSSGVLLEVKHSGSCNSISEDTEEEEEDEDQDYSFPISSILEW

[6] = target: Fibroblast growth factor 2 (Homo sapiens) (UniProt P09038); test: basic fibroblast growth factor binding to printed compounds – biochemical, small-molecule microarray, 635/667 nm fluorescence, primary screen (AID 1133); settings: FGF2, fluorescence 635/667, higher = more signal
Sequence of Fibroblast growth factor 2 (Homo sapiens) (P09038 whole entry, looked up): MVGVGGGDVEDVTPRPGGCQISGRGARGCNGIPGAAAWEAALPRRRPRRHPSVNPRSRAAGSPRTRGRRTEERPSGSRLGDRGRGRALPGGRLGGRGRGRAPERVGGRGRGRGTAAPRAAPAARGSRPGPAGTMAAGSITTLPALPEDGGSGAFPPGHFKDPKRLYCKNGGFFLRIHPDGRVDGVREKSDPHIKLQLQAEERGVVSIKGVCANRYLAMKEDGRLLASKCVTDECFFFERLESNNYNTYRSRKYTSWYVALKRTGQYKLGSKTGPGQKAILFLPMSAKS

[7] = JC-1 mitochondrial potential readout, lung cancer cells – cell-based, A549, JC-1 fluorescence, basal, 24 h, 100 nL, profiling panel (AID 1138); settings: higher = more signal;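 also: A549 lung adenocarcinoma cells under basal conditions with no added stimulus; test concentration not given here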
Lefty1 = Lefty1 protein binding to printed compounds – biochemical, small-molecule microarray, 635/667 nm fluorescence, primary screen (AID 1139); settings: fluorescence 635/667, higher = more signal
[8] = test system: wheat germ agglutinin (Triticum aestivum), Alexa647-labelled; test: Alexa647-WGA lectin binding to printed small molecules – biochemical, small-molecule microarray, 635/667 nm fluorescence, artefact control for SMM control-protein annotation, profiling panel (AID 1140); settings: WGA-A647 binding, 635 nm fluorescence, higher = more signal;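 also: score merges 667 nm feature emission with signal to noise over triplicate slides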
[9] = target: Luciferin 4-monooxygenase (Photinus pyralis) (UniProt P08659); test: inhibition of purified Photinus pyralis luciferase – biochemical, luminescence, purified enzyme, 2006 set, primary screen (AID 1141); settings: purified firefly luciferase, SteadyGlo luminescence, 30 min; higher = more signal, called active from +8 up or from −8 down;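 also: cell-free assay with purified firefly luciferase at 100 ng per well in PBS; test concentration not given here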
Sequence of Luciferin 4-monooxygenase (Photinus pyralis) (P08659 whole entry, looked up): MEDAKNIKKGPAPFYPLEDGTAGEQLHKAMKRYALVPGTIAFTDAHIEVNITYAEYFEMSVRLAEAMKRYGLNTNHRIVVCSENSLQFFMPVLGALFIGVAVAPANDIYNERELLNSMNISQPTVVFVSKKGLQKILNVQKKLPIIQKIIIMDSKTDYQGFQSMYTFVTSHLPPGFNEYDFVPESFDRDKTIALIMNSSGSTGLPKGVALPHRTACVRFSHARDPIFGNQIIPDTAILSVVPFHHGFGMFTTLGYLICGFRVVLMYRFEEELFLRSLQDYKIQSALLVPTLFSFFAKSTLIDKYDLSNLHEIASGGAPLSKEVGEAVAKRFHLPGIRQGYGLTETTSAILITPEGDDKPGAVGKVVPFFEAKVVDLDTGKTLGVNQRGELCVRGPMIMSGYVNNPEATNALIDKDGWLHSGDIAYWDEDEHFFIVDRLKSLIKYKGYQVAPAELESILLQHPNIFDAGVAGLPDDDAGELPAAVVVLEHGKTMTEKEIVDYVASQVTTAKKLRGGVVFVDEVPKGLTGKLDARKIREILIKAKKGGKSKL

SMILES	composite z-score [1]	composite z-score [2]	composite z-score [3]	composite z-score [4]	composite z-score [5]	composite z-score [6]	z-score [7]	composite z-score (Lefty1)	composite z-score [8]	z-score [9]
CC(C)(C)N1C(=O)[C@H]2[C@H]3[C@H](O)C=CC(=O)[C@@H]3CC[C@H]2C1=O	0.204	0.025	-0.258	0.347	0.39	0.255	0.109	0.461	0.0896	-0.753 (inactive)
COc1ccc(COC(=O)NN=C2C[C@@H](O)[C@@H](O)[C@@H]3[C@@H]4C(=O)N(Cc5ccccc5)C(=O)[C@@H]4CC[C@H]23)cc1	-0.382	-0.111	0.0115	-0.519	-0.311	-0.977	0.235	-0.403	0.266	0.893 (inactive)
COc1cccc([C@H]2Oc3ccc(OC)cc3C(=NOC[C@@H](O)COCc3ccco3)[C@@H]2O)c1	0.232	-1.3	0.3	-2.19	-0.707	-0.51	-0.843	-0.488	-0.418	-2.4 (inactive)
CCCNC(=O)OC[C@H]1O[C@H](CCON=C(C)CCC(=O)OC[C@H]2O[C@H](c3ccccc3)C=C[C@@H]2Oc2ccc(OC)cc2)C=C[C@@H]1Oc1ccc(OC)cc1	2.6	-1.45	-0.447	-0.467	-0.342	-0.273	0.424	0.171	0.619	1 (inactive)
C[C@@H]1NC(=O)[C@@H](C)COC(=O)[C@H](C)NC(=O)[C@@H](C)COC1=O	1.08	0.922	0.0556	-0.0769	0.172	1.21	-0.323	0.389	-0.137	0.254 (inactive)
CCOC(=O)NN=C1C[C@@H](O)[C@@H](O)[C@@H]2[C@@H]3C(=O)N(Cc4ccc5c(c4)OCO5)C(=O)[C@@H]3CC[C@H]12	-0.0164	0.117	-0.243	0.785	-0.176	-0.289	0.0318	0.285	0.559	1.12 (inactive)
C=CC[C@@H]1C=C[C@H](ON=C(C)CCC(=O)OC[C@H]2O[C@H](c3ccccc3)C=C[C@@H]2Oc2ccc(OC)cc2)[C@@H](CO)O1	0.14	-0.214	0.261	-1.43	-0.398	0.121	-0.217	0.443	0.104	-0.506 (inactive)
CC(C)=CCCC(C)=CCON=C1C[C@@H](O)[C@@H](O)[C@@H]2[C@@H]3C(=O)N(C[C@@H]4CCCO4)C(=O)[C@@H]3CC[C@H]12	1.39	1.13	0.349	0.499	1.13	0.945	-0.773	1.24	0.572	0.217 (inactive)
